Records with an inconclusive call do not appear. Where a call stands in place of a potency, no number is given. Calls of active or inactive are those of the source. Calls come from the whole dose curve; as a rule, active = well fitted cell-killing curve with a large enough effect in the repeat runs; inconclusive = weak or mixed curves, or effect the other way; inactive = flat fitted curve, though single readings scatter.
Test: qHTS RealTime-Glo MT Cell Viability Assay in HEK293 cells - 32 hour (AID 1224868); note: nearly all actives have a fitted effect of over 50% in size
Details: RealTime-Glo luminescence; series mostly up to 76.8 µM
Source text: National Center for Advancing Translational Sciences [NCATS]
NIH Chemical Genomics Center [NCGC]
U.S. Environmental Protection Agency [EPA]
National Institutes of Environmental Health Sciences [NIEHS]
National Toxicology Program [NTP]
U.S. Food and Drug Administration [FDA]
Measure of cell viability is critical in the cell-base assay. Analysis of cell viability is necessary for the characterization of cell responses to cytotoxic drugs and environmental stress. A RealTime-Glo MT Cell Viability Assay to monitor cell viability in real time of continues cell culture during 40 hours of compound treatment was used to screen Tox21 10K library compounds in Hek293 cells. The RealTime-Glo MT Cell Viability Assay is a nonlytic, homogeneous, bioluminescent method to measure cell viability in real time using a simple, plate-based method. The assay involves adding NanoLuc luciferase and a cell-permeant prosubstrate to cells in culture. Viable cells reduce the proprietary prosubstrate to generate a substrate for NanoLuc luciferase. This substrate diffuses from cells into the surrounding culture medium, where it is rapidly used by the NanoLuc Enzyme to produce a luminescent signal. The signal correlates with the number of viable cells, making the assay well suited for cytotoxicity studies.
Tox21 Assay Protocol Summary:
The mixture of Hek293 cell suspension and reagents were dispensed at 600cells/6 ul/well in 1536-well tissue culture treated black solid bottom plates using a Multidrop dispenser. After the assay plates were incubated at a 37 C/5% CO2 incubator for 5 hours, 23 nL of compounds dissolved in DMSO, positive and negative controls was transferred to the assay plate by a pintool work station. The plates were incubated at 37 C for 40 hours. The luminescence intensity were measured at 0h, 8h, 16h, 24h, 32h and 40h time points using ViewLux plate reader during compound treatment.
Potency is the fitted concentration of half-maximal effect.

**Q.** For `ClC1=C(Cl)[C@]2(Cl)[C@@H]3[C@H]4C[C@H]([C@@H]5O[C@H]45)[C@@H]3[C@@]1(Cl)C2(Cl)Cl`, which Potency is on record?
**A.** Its Potency is “inactive”.

**Q.** With `COc1ccc2c(c1OC)C(=O)O[C@@H]2[C@H]1c2cc3c(cc2CCN1C)OCO3` as the molecule, how does the Potency read?
**A.** The Potency was “inactive”.

**Q.** With `CCN(CC)Cc1nccn1-c1ccc([N+](=O)[O-])cc1C(=O)c1ccccc1Cl` as the molecule, how does the Potency read?
**A.** Its Potency is “inactive”.

**Q.** With `C#CC1(O)CCCCC1` as the molecule, how does the Potency read?
**A.** The Potency was “inactive”.

**Q.** Which Potency does the source give for `Nc1ccccc1-c1ccccc1` here?
**A.** The Potency was “inactive”.

**Q.** Which Potency does the source give for `CCCCC(CC)COC(=O)c1ccccc1C(=O)OCC(CC)CCCC` (stereo not given) here?
**A.** Its Potency is “inactive”.

**Q.** With `Oc1ccc([C@H]2CNCc3c2ccc(O)c3O)cc1O` as the molecule, how does the Potency read?
**A.** Its Potency is “inactive”.

**Q.** With `O=C(Cl)c1ccccc1F` as the molecule, how does the Potency read?
**A.** Its Potency is “inactive”.

**Q.** With `CCC[CH2][Sn]([CH2]CCC)([O]C(C)=O)[O]C(C)=O` as the molecule, how does the Potency read?
**A.** Its Potency is 78.3 nM (active).

**Q.** Which Potency does the source give for `CC(O)C(=O)[O][Hg][c]1ccccc1` (stereo not given) here?
**A.** The Potency was 977 nM (active).

**Q.** With `CC(=O)[O-].CC(=O)[O-].CC(=O)[O-].[Cr+3]` as the molecule, how does the Potency read?
**A.** The Potency was “inactive”.

**Q.** Which Potency does the source give for `CC(C)=CC1C(C(=O)OC(C#N)c2cccc(Oc3ccccc3)c2)C1(C)C` (stereo not given) here?
**A.** The Potency was “inactive”.

**Q.** For `CCCCC(CC)COC(=O)OOC(C)(C)C` (stereo not given), which Potency is on record?
**A.** The Potency was “inactive”.

**Q.** With `CCC(C)Br` (stereo not given) as the molecule, how does the Potency read?
**A.** Its Potency is “inactive”.

**Q.** For `FC(F)C(F)(F)OCC(Cn1cncn1)c1ccc(Cl)cc1Cl` (stereo not given), which Potency is on record?
**A.** Its Potency is 21700 nM (active).

**Q.** For `Cc1cc2c3c(c1)C(c1ccccc1)=N[C@@H](NC(=O)c1ccncc1)C(=O)N3CC2`, which Potency is on record?
**A.** Its Potency is “inactive”.

**Q.** With `CN=C=O` as the molecule, how does the Potency read?
**A.** The Potency was “inactive”.

**Q.** For `O=[N+]([O-])c1cc(C(F)(F)F)c(Cl)c([N+](=O)[O-])c1Nc1ncc(C(F)(F)F)cc1Cl`, which Potency is on record?
**A.** The Potency was 1740 nM (active).

**Q.** For `CC(Cl)CCl` (stereo not given), which Potency is on record?
**A.** Its Potency is “inactive”.

**Q.** With `Clc1ccc(C2(Cn3cncn3)OCCO2)c(Cl)c1` as the molecule, how does the Potency read?
**A.** Its Potency is “inactive”.

**Q.** With `CCCCn1cc[n+](C)c1.[Cl][Fe-]([Cl])([Cl])[Cl]` as the molecule, how does the Potency read?
**A.** The Potency was “inactive”.

**Q.** With `CC(C)N(C(=O)SC/C(Cl)=C/Cl)C(C)C` as the molecule, how does the Potency read?
**A.** The Potency was “inactive”.

**Q.** Which Potency does the source give for `Cc1ccc([N+](=O)[O-])[c]2c1[O][Hg]2` here?
**A.** The Potency was 3790 nM (active).

**Q.** With `N#Cc1c2ccccc2cc2ccccc12` as the molecule, how does the Potency read?
**A.** The Potency was “inactive”.

**Q.** For `Oc1cc(Cl)c(Cl)c(Cl)c1Cl`, which Potency is on record?
**A.** Its Potency is 47800 nM (active).

**Q.** Which Potency does the source give for `Nc1cc(Cl)ccc1Cl` here?
**A.** Its Potency is “inactive”.

**Q.** Which Potency does the source give for `Cc1cccc(Cc2cnc[nH]2)c1C` here?
**A.** Its Potency is “inactive”.

**Q.** For `CC(=O)[O-].CC(=O)[O-].[Co+2]`, which Potency is on record?
**A.** Its Potency is “inactive”.

**Q.** Which Potency does the source give for `CSC(C)(C)/C=N/O` here?
**A.** The Potency was “inactive”.

**Q.** Which Potency does the source give for `[F][Sn]([c]1ccccc1)([c]1ccccc1)[c]1ccccc1` here?
**A.** The Potency was 436 nM (active).

**Q.** For `Nc1c(Cl)c(Cl)c(Cl)c(Cl)c1Cl`, which Potency is on record?
**A.** The Potency was “inactive”.

**Q.** Which Potency does the source give for `CCC1(CC)C(=O)N=C(O)NC1=O` here?
**A.** Its Potency is “inactive”.

**Q.** For `Clc1cc(Cl)c(-c2cc(Cl)c(Cl)cc2Cl)cc1Cl`, which Potency is on record?
**A.** Its Potency is “inactive”.

**Q.** Which Potency does the source give for `CC(=O)[O][Pb]([c]1ccccc1)([c]1ccccc1)[c]1ccccc1` here?
**A.** Its Potency is 490 nM (active).

**Q.** Which Potency does the source give for `CSC1=N[C@@](C)(c2ccccc2)C(=O)N1Nc1ccccc1` here?
**A.** Its Potency is “inactive”.

**Q.** With `O=C(O)[C@H](O)[C@@H](O)C(=O)O` as the molecule, how does the Potency read?
**A.** The Potency was “inactive”.

**Q.** For `O=[N+]([O-])c1ccc(Cl)c(Cl)c1Cl`, which Potency is on record?
**A.** The Potency was “inactive”.

**Q.** With `CC(=O)[O][Sn]([c]1ccccc1)([c]1ccccc1)[c]1ccccc1` as the molecule, how does the Potency read?
**A.** Its Potency is 38.9 nM (active).

**Q.** For `O=S1(=O)OCC2C(CO1)C1(Cl)C(Cl)=C(Cl)C2(Cl)C1(Cl)Cl` (stereo not given), which Potency is on record?
**A.** The Potency was 21900 nM (active).

**Q.** Which Potency does the source give for `O=C(O)CCCCCCNC1c2ccccc2CCc2ccccc21` here?
**A.** Its Potency is “inactive”.

— PubChem BioAssay (Tox21)
